Targets with a hit are over-represented here; the source holds about 7,900 in all. About 0.6% of all pairs of compound and target were hits. Unmarked numbers belong to inactive results.
Assays:
Experiment in all cases: log2 fold change, soluble protein after heating vs DMSO (PISA); higher = thermal stabilisation; K562 cells, 10 uM, 30 min; active = over 0.2 and 3.5 SD of the protein, either way, in both replicates (recomputed)
erlotinib = compound: C#Cc1cccc(Nc2ncnc3cc(OCCOC)c(OCCOC)cc23)c1 [erlotinib]
Summary of the method: (§1)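 Thermal stability values are relative to control samples and come from duplicates. They are expressed as log2 fold changes. For measurement, K562 cells (2×10^6 cells/mL) received 10 μM compound for 30 min, and aliquots were heated for 3 min over 48°C-58°C, pooled, and extracted at 4°C in PBS with 0.5% NP-40. Soluble protein, the supernatant after 21,000xg for 90 min, was quantified by TMTpro 16plex LC-MS/MS with equalised channel sums.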

[1] = compound: C/C(=N\NC(=O)C1=CC(=CC=C1)S(=O)(=O)N2CCOCC2)/C3=C(C=CC(=C3)Cl)O
Summary of the method: as §1

[2] = compound: C1=CC(=C(C=C1Cl)C2=NC3=NC=CN=C3C(=N2)NC4=CC=NC=C4)F
Summary of the method: as §1

[3] = compound: C1=CC(=CC=C1C2=NC3=C(N2)C=C(C=C3)C(=O)N)OC4=CC=C(C=C4)Cl
Summary of the method: as §1

[4] = compound: C1=CC2=C(C=CC(=C2)/C=C\3/C(=O)NC(=NCC4=CC=CS4)S3)N=C1
Summary of the method: as §1

[5] = compound: C1=CC2=NC=CN=C2C=C1/C=C/3\C(=O)NC(=O)S3
Summary of the method: as §1

[6] = compound: C1=CC=C(C=C1)C2=NC(=C(N2)C3=CC=NC=C3)C4=CC(=C(C=C4)Cl)O
Summary of the method: as §1

[7] = compound: C1=CC=C2C(=C1)C3=NNC4=CC=CC(=C43)C2=O
Summary of the method: as §1

IRAK-1-4 Inhibitor I = compound: C1COCCN1CCN2C3=CC=CC=C3N=C2NC(=O)C4=CC(=CC=C4)[N+](=O)[O-] [IRAK-1-4 Inhibitor I]
Summary of the method: as §1

ibrutinib = compound: C=CC(=O)N1CCC[C@@H](n2nc(-c3ccc(Oc4ccccc4)cc3)c3c(N)ncnc32)C1 [ibrutinib]
Summary of the method: as §1

[8] = compound: CC(=O)c1cnc2ccc(-c3cc(Cl)c(O)c(Cl)c3)nc2c1N[C@H]1CC[C@H](CN(C)C)CC1
Summary of the method: as §1

ralimetinib = compound: CC(C)(C)Cn1c(N)nc2ccc(-c3[nH]c(C(C)(C)C)nc3-c3ccc(F)cc3)nc21 [ralimetinib]
Summary of the method: as §1

[9] = compound: CC(C)(O)CC(=O)NCCn1ccc2ncnc(Nc3ccc(Oc4cccc(C(F)(F)F)c4)c(Cl)c3)c21
Summary of the method: as §1

[10] = compound: CC(C)C1=C2N=C(C=C(N2N=C1)NCC3=CC=CC=C3)NCCCCCCN
Summary of the method: as §1

[11] = compound: CC(C)C[C@@H](C=O)NC(=O)[C@H](CC(C)C)NC(=O)[C@H](CC(C)C)NC(=O)OCc1ccccc1
Summary of the method: as §1

pinometostat = compound: CC(C)N(C[C@H]1O[C@@H](n2cnc3c(N)ncnc32)[C@H](O)[C@@H]1O)[C@H]1C[C@@H](CCc2nc3cc(C(C)(C)C)ccc3[nH]2)C1 [pinometostat]
Summary of the method: as §1

[12] = compound: CC1=C(C(CC(=O)N1)C2=CC=C(C=C2)C(F)(F)F)C(=O)NC3=C(C=C4C(=C3)C=NN4)F
Summary of the method: as §1

[13] = compound: C1CCN(C1)C(=O)NC2=CC=CC(=C2)NC3=NC=C(C(=N3)NCCC4=CN=CN4)Br
Summary of the method: as §1

[14] = compound: C1CN(CCC1(CC2=CC=C(C=C2)Cl)N)C3=NC=NC4=C3C=CN4
Summary of the method: as §1

[15] = compound: CC1=C(C2=C(C=C1)C(=O)C3=CC=CC=C3N2CCCN)C
Summary of the method: as §1

Chain of UniProt O95273 (O95273 whole entry, looked up): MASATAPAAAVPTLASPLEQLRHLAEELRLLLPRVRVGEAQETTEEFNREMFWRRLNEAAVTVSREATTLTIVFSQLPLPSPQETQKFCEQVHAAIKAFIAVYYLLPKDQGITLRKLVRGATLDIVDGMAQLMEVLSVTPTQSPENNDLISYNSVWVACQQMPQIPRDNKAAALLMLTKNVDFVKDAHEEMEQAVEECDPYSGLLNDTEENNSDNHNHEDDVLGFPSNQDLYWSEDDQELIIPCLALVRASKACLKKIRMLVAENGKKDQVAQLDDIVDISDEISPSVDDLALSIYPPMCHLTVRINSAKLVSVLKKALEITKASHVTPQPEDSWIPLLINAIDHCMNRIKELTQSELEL
Chain of UniProt Q6UUV7 (Q6UUV7 whole entry, looked up): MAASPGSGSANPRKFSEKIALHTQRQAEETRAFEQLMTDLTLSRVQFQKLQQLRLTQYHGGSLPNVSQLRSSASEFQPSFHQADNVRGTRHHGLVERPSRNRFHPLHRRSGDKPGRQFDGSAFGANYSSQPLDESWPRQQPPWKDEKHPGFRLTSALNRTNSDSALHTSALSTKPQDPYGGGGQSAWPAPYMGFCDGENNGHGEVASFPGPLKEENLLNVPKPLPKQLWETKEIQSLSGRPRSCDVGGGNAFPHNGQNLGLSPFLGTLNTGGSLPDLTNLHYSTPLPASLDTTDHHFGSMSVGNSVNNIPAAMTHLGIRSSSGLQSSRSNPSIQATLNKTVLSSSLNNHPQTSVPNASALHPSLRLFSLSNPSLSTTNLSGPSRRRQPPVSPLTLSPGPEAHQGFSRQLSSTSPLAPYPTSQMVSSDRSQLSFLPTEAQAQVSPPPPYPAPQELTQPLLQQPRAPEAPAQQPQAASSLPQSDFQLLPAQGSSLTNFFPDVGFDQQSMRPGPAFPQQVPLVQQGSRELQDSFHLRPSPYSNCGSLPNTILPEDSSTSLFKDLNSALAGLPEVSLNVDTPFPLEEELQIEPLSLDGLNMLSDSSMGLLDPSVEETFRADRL
Chain of UniProt P51798 (P51798 whole entry, looked up): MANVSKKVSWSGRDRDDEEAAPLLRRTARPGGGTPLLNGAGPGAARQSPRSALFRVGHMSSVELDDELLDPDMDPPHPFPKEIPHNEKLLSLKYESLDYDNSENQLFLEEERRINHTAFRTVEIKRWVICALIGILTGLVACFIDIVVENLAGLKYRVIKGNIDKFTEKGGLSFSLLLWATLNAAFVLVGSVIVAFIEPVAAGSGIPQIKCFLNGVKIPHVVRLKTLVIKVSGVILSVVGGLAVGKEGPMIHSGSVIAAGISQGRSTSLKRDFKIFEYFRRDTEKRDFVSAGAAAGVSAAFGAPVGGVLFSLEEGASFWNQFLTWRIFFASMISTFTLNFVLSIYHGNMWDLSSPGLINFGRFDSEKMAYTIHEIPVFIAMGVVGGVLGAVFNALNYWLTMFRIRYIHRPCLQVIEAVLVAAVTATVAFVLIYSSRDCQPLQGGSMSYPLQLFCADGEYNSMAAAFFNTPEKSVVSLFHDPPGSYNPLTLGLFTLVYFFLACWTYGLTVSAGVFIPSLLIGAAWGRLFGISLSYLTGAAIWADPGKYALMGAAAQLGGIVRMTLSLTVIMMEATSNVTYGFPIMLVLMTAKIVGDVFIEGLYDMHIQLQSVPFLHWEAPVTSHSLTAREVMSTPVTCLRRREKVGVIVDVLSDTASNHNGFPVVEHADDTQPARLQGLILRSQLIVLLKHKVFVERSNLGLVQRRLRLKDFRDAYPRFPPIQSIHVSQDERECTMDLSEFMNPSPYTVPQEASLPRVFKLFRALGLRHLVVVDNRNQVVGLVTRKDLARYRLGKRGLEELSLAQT
Chain of UniProt Q9P0B6 (Q9P0B6 whole entry, looked up): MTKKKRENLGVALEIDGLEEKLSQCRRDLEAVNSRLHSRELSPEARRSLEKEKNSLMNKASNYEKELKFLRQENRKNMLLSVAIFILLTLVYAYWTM
Chain of UniProt P55211 (P55211 whole entry, looked up): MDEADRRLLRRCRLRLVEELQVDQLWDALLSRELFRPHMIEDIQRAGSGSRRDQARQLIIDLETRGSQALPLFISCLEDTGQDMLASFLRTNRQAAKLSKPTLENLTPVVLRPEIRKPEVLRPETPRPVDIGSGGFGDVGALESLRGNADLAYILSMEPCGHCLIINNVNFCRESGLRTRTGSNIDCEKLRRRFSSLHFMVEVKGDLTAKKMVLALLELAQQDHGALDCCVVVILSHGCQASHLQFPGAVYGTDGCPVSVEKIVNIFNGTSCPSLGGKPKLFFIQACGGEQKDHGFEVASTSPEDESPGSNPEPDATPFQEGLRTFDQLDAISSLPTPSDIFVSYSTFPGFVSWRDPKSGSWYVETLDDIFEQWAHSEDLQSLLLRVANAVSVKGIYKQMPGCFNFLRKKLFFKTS
Chain of UniProt Q96KA5 (Q96KA5 whole entry, looked up): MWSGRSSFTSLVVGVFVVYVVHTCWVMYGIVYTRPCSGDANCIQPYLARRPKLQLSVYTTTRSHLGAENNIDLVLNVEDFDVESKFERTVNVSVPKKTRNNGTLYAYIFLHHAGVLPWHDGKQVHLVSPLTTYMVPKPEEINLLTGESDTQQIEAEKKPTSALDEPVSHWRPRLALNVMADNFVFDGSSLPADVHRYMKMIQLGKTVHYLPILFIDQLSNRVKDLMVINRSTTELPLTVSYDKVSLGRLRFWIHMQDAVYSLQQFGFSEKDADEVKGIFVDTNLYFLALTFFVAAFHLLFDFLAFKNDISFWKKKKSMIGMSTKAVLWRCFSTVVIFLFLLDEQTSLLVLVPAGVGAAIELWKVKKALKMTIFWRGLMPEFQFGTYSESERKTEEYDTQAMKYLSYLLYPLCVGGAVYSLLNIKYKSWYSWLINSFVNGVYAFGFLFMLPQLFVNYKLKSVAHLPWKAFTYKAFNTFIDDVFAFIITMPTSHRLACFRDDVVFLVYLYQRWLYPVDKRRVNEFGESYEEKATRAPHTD
Chain of UniProt Q9BSQ5 (Q9BSQ5 whole entry, looked up): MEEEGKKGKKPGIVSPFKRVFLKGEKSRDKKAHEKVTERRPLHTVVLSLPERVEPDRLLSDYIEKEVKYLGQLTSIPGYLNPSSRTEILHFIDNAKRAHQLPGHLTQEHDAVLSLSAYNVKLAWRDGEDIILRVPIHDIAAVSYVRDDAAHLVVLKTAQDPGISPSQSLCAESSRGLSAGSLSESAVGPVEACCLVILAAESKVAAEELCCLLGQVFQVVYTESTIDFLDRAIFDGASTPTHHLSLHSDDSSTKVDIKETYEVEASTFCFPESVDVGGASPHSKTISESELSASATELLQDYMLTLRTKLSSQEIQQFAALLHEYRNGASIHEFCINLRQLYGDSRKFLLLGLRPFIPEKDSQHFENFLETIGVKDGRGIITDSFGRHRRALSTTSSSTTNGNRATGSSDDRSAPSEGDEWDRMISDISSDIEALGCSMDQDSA
Chain of UniProt Q5T655 (Q5T655 whole entry, looked up): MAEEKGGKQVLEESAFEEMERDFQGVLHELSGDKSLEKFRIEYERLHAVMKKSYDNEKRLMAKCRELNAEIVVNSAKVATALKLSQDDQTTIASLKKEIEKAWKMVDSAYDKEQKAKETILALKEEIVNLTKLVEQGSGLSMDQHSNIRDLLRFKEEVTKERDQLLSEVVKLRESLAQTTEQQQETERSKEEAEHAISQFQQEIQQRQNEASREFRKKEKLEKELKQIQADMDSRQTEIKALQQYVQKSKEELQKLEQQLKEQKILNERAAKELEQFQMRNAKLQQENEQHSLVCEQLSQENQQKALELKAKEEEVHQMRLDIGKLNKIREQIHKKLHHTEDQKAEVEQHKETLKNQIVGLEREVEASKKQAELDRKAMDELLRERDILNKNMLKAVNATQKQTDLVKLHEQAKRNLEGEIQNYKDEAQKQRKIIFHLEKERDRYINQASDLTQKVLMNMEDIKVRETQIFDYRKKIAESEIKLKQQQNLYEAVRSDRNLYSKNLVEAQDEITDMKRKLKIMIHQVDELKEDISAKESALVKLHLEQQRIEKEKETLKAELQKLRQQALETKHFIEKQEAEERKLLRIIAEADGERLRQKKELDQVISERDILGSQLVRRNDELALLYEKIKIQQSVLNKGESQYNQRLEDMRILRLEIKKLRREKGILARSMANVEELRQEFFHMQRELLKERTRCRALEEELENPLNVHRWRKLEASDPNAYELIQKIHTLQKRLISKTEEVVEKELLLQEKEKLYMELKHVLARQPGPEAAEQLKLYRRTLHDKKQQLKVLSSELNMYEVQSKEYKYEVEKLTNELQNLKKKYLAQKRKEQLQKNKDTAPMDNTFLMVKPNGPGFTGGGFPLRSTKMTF
Chain of UniProt Q96F85 (Q96F85 whole entry, looked up): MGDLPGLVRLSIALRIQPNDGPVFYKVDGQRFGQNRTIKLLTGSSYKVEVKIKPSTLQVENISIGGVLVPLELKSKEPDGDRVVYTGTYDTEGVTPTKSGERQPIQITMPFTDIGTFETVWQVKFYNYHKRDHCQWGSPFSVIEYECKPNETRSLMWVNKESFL
Chain of UniProt P30281 (P30281 whole entry, looked up): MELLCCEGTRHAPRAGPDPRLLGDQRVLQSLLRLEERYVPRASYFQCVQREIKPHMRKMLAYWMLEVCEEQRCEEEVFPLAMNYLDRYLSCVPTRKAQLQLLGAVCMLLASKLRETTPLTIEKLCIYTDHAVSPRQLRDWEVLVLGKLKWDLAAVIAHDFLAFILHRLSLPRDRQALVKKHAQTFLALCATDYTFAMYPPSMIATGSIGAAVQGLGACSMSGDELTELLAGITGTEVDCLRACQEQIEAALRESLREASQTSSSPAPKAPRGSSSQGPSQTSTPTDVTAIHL
Chain of UniProt Q8N668 (Q8N668 whole entry, looked up): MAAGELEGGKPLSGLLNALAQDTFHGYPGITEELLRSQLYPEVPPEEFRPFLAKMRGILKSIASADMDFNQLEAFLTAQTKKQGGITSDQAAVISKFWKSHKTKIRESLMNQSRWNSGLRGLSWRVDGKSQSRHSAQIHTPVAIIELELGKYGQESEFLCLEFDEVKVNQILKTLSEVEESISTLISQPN

Target	log2 fold change (erlotinib)	log2 fold change [1]	log2 fold change [2]	log2 fold change [3]	log2 fold change [4]	log2 fold change [5]	log2 fold change [6]	log2 fold change [7]	log2 fold change (IRAK-1-4 Inhibitor I)	log2 fold change (ibrutinib)	log2 fold change [8]	log2 fold change (ralimetinib)	log2 fold change [9]	log2 fold change [10]	log2 fold change [11]	log2 fold change (pinometostat)	log2 fold change [12]	log2 fold change [13]	log2 fold change [14]	log2 fold change [15]
CDC25B isoform 4 (UniProt P30305)	-0.031	0.117	0.036	0.044	-0.062	0.131	-0.007	-0.047	0.068	0.037	-0.302	0.079	-0.049	0.021	-0.02	0.007	0.155	–	–	–
CLCN7 (UniProt P51798)	0.079	0.047	0.075	-0.008	0.023	0.063	0.076	-0.05	-0.01	–	-0.005	-0.055	-0.08	-0.91 (active)	0	-0.051	0.04	0.016	0.001	-0.092
CLCN3 isoform 2 (UniProt P51790)	0.008	0.089	0.059	0.044	0.024	-0.002	0.025	-0.017	0.005	–	-0.008	0.026	-0.043	-0.049	-0.066	-0.043	-0.012	-0.012	0.033	0.051
CCNDBP1 (UniProt O95273)	0.009	0.191	–	0.105	-0.011	0.034	0.076	-0.122	–	-0.184	0.071	0.168	–	-0.077	-0.027	–	0.166	-0.086	-0.068	-0.166
CLPTM1L (UniProt Q96KA5)	0.011	0.04	-0.029	0.063	0.032	0.018	-0.002	-0.037	0.051	–	-0.033	-0.05	-0.069	-0.281 (active)	0.006	0.023	0.042	-0.022	0.017	0.033
CLINT1 isoform 3 (UniProt Q14677)	0.016	-0.134	-0.097	-0.036	0.026	0.05	-0.03	-0.042	–	–	0.135	0.139	0.102	0.103	0.04	0.047	-0.002	-0.044	0.042	0.022
CCND3 (UniProt P30281)	-0.028	-0.025	-0.081	0.036	0.143	0.289	0.047	-0.001	–	-0.063	0.078	-0.076	0	-0.303	0.341	–	–	0.09	-0.043	-0.088
CCNC (UniProt P24863)	-0.056	-0.077	-0.122	-0.026	0.096	0.256	-0.001	0.209	0.071	-0.082	0.595 (active)	-0.027	0.053	0.041	0.071	-0.058	–	–	–	–
C15orf41 (UniProt Q9Y2V0)	0.02	0.017	0.002	-0.033	-0.018	–	0.001	-0.098	0.105	–	0.062	0.004	-0.103	-0.17	0.11	0.027	–	0.115	0.075	-0.117
CNRIP1 (UniProt Q96F85)	-0.065	–	0.045	0.045	–	–	-0.115	–	–	–	–	-0.051	-0.255	0.034	0.116	–	0.165	–	–	–
C6orf120 (UniProt Q7Z4R8)	-0.2	–	–	0.134	–	-0.003	-0.009	–	0.116	-0.003	–	0.015	–	-0.19	-0.003	-0.023	0.062	0.005	0.028	0.002
CCM2 isoform 2 (UniProt Q9BSQ5)	0.142	–	-0.042	0.035	–	0.083	0.013	–	0.027	-0.004	–	0.04	0.027	-0.085	0.009	0.056	–	0.09	0.16	-0.013
CAD (UniProt H7BZB3)	–	-0.061	–	–	0.242	–	–	-0.058	–	–	-0.322	–	–	–	–	–	–	–	–	–
CASP9 (UniProt P55211)	–	0.059	-0.016	–	-0.049	–	-0.02	0.048	0.03	–	-0.096	0.008	-0.043	–	0.053	0.03	-0.071	-0.054	-0.218	-0.206
COMMD1 (UniProt Q8N668)	-0.136	–	-0.241	0.15	–	-0.088	0.066	–	-0.033	-0.083	–	0.036	0.06	-0.177	0.19	0.046	0.027	0.037	-0.083	0.006
CFAP58 (UniProt Q5T655)	–	–	–	–	–	–	0.047	–	–	–	–	-0.04	–	–	-0.035	–	–	–	–	–
CCDC167 (UniProt Q9P0B6)	0.068	–	0.008	-0.041	–	0.054	0.072	–	-0.056	0.013	–	-0.028	0.163	-0.258	0.061	0.052	0.034	0.054	0.224	0.021
CSNK1A1 isoform 3 (UniProt P48729)	–	–	–	–	–	0.111	–	–	–	0.029	–	–	–	–	–	–	–	–	–	–
CRTC3 (UniProt Q6UUV7)	–	–	0.04	–	–	0.094	-0.146	–	–	-0.035	–	0.048	-0.104	–	0.042	–	–	0.02	0.075	0
CS (UniProt F8VU34)	–	–	–	–	–	0.06	–	–	–	-0.137	–	–	–	–	–	–	–	–	–	–

— the supplement of paper PMC10849652
